Where “and” joins values, the source holds several entries; their conditions need not be identical. Identical values can stand only once. In all, about 5,500 compounds went through this assay and about 2,000 (36%) were called active. About 18% were inconclusive and are not listed. Cut-off read from the data, not from the text of the source: active = normalized growth mostly below about 0.91 (no sharp cut-off); inconclusive = no clear call, values can overlap the other calls; inactive = mostly above about 0.92. Some of the results follow.
Experiment: chemical genetic growth profiling, strain panel (AID 1159580);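 note: tested at 20 µM; growth read once vehicle control cultures reached saturation at 30 °C; 1 = growth at the plate median or of vehicle wells; lower values mean less growth of the strain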
Details: S. cerevisiae deletion strains, growth OD

Measured: normalized growth

CS(=O)(=O)c1ccc(C2=C(c3ccccc3)C(=O)OC2)cc1
inactive: locus YAL013W, strain DEP1, stronger effect = lower value 0.996 | locus YAL021C, strain ccr4, stronger effect = lower value 0.955 | locus YAL026C, strain drs2, stronger effect = lower value 0.985 | locus YAL030W, strain snc1, stronger effect = lower value 0.971 | locus YBL061C, strain skt5, stronger effect = lower value 0.972 | locus YBR009C, strain hhf1, stronger effect = lower value 0.959 | locus YBR021W, strain FUR4, stronger effect = lower value 0.986 | locus YBR023C, strain chs3, stronger effect = lower value 0.979 | locus YBR171W, strain sec66, stronger effect = lower value 0.983 | locus YBR229C, strain ROT2, stronger effect = lower value 1 | locus YBR231C, strain swc5, stronger effect = lower value 1 | locus YBR279W, strain paf1, stronger effect = lower value 0.987 | locus YCL011C, strain gbp2, stronger effect = lower value 0.975 | locus YCL016C, strain dcc1, stronger effect = lower value 0.98 | locus YCL029C, strain bik1, stronger effect = lower value 0.994 | locus YCL061C, strain MRC1, stronger effect = lower value 0.986 | locus YCL069W, strain vba3, stronger effect = lower value 0.976 | locus YCR088W, strain abp1, stronger effect = lower value 0.985 | locus YDL005C, strain med2, stronger effect = lower value 0.983 | locus YDL035C, strain GPR1, stronger effect = lower value 0.973 | locus YDL040C, strain nat1, stronger effect = lower value 0.984 | locus YDL074C, strain BRE1, stronger effect = lower value 0.929 | locus YDL101C, strain DUN1, stronger effect = lower value 0.99 | locus YDL134C, strain PPH21, stronger effect = lower value 1.01 | locus YDL185W, strain tfp1, stronger effect = lower value 0.963 | locus YDL192W, strain arf1, stronger effect = lower value 0.98 | locus YDR001C, strain nth1, stronger effect = lower value 0.985 | locus YDR069C, strain doa4, stronger effect = lower value 0.967 | locus YDR101C, strain arx1, stronger effect = lower value 0.995 | locus YDR137W, strain rgp1, stronger effect = lower value 1.02 | locus YDR150W, strain NUM1, stronger effect = lower value 0.991 | locus YDR159W, strain sac3, stronger effect = lower value 0.968 | locus YDR162C, strain NBP2, stronger effect = lower value 0.979 | locus YDR195W, strain ref2 0.963 | locus YDR297W, strain sur2, stronger effect = lower value 0.983 | locus YDR318W, strain mcm21, stronger effect = lower value 0.983 | locus YDR334W, strain swr1, stronger effect = lower value 0.968 | locus YDR335W, strain msn5, stronger effect = lower value 0.982 | locus YDR388W, stronger effect = lower value 0.991 | locus YDR392W, strain spt3, stronger effect = lower value 0.954 | locus YDR502C, strain sam2, stronger effect = lower value 0.983 | locus YEL003W, strain gim4, stronger effect = lower value 0.977 | locus YEL037C, strain rad23, stronger effect = lower value 0.992 | locus YEL061C, strain CIN8 (second series), stronger effect = lower value 0.97 | locus YEL061C, strain CIN8, stronger effect = lower value 0.984 | locus YER015W, strain faa2, stronger effect = lower value 0.98 | locus YER016W, strain bim1, stronger effect = lower value 0.985 | locus YER110C, stronger effect = lower value 0.988 | locus YER111C, strain swi4, stronger effect = lower value 0.978 | locus YER155C, strain BEM2 (second series), stronger effect = lower value 0.98 | locus YER155C, strain BEM2, stronger effect = lower value 1.04 | locus YER167W, strain BCK2, stronger effect = lower value 0.989 | locus YFR010W, strain ubp6, stronger effect = lower value 0.961 | locus YGL078C, strain dbp3, stronger effect = lower value 0.996 | locus YGL086W, strain mad1, stronger effect = lower value 0.983 | locus YGL167C, strain pmr1, stronger effect = lower value 0.971 | locus YGL173C, strain kem1, stronger effect = lower value 0.989 | locus YGL227W, strain vid30, stronger effect = lower value 0.969 | locus YGL240W, strain doc1, stronger effect = lower value 0.975 | locus YGL248W, strain PDE1, stronger effect = lower value 1 | locus YGL253W, strain hxk2, stronger effect = lower value 0.987 | locus YGR078C, strain PAC10, stronger effect = lower value 0.957 | locus YGR135W, strain pre9, stronger effect = lower value 0.979 | locus YGR229C, strain SMI1, stronger effect = lower value 0.971 | locus YGR252W, strain gcn5, stronger effect = lower value 0.967 | locus YHR013C, strain ard1, stronger effect = lower value 0.971 | locus YHR027C, strain rpn1, stronger effect = lower value 0.963 | locus YHR030C, strain SLT2, stronger effect = lower value 0.994 and 1.03 | locus YHR079C, strain IRE1 (second series), stronger effect = lower value 0.992 | locus YHR079C, strain IRE1, stronger effect = lower value 1.03 | locus YHR094C, strain hxt1, stronger effect = lower value 0.984 | locus YHR129C, strain ARP1, stronger effect = lower value 1 | locus YHR142W, strain chs7, stronger effect = lower value 0.984 | locus YHR200W, strain rpn10, stronger effect = lower value 0.969 | locus YIL066C, strain RNR3, stronger effect = lower value 1.01 | locus YIL073C, strain SPO22, stronger effect = lower value 0.936 | locus YIL125W, strain kgd1, stronger effect = lower value 0.999 | locus YIR030C, strain dcg1, stronger effect = lower value 0.987 | locus YJL092W, strain hpr5, stronger effect = lower value 0.984 | locus YJL095W, strain BCK1 (second series), stronger effect = lower value 0.977 | locus YJL095W, strain BCK1, stronger effect = lower value 0.951 and 1.01 | locus YJL115W, strain asf1, stronger effect = lower value 0.962 | locus YJL129C, strain trk1, stronger effect = lower value 0.978 | locus YJL134W, strain LCB3, stronger effect = lower value 0.998 | locus YJL154C, strain vps35, stronger effect = lower value 0.991 | locus YJL164C, strain tpk1, stronger effect = lower value 0.965 | locus YJL166W, strain qcr8, stronger effect = lower value 0.986 | locus YJL168C, strain set2, stronger effect = lower value 0.993 | locus YJL187C, strain SWE1 (second series), stronger effect = lower value 0.989 | locus YJL187C, strain SWE1, stronger effect = lower value 0.981 | locus YJR043C, strain POL32, stronger effect = lower value 0.955

Reference: PubChem BioAssay AID1159580 (chemical genetic matrix, 2015)
